This is an account of results in PubChem BioAssay (NCI).

SMILES strings stand for the structures. About 83,000 compounds went through this panel and 20% of them were active in at least one assay; those are over-represented in the sample as a whole.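 Note: values are percent growth. 100 is the growth of untreated cells, values between 100 and 0 indicate rising inhibition; between -100 and 0 indicates cell death.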 Unmarked numbers belong to inactive results. The source made the active and inactive calls. The calls were made as follows: active = growth percent below 10; inactive = the rest.

The assay relates to HCC-2998 colon. Nature of the assay: NCI-60 one-dose screen, 48 h (100 = growth as untreated, 0 = no growth, -100 = all killed). The following applies: 10 µM unless noted.
`O=C1N=c2cc3c(cc2=C/C1=C/c1sc(=S)n(CCc2ccc(O)cc2)c1O)OCCO3`: the growth was 29.4%.

On to `O=Cc1c[nH]c2ccc(-c3csc4ccccc34)cc12`, for which the growth is 13.4%.

Turning to `O=C(Nc1ccccc1)Nc1cccc(Oc2nnc(Cl)c3ccccc23)c1`, the growth is 52.8%.

For `NC(=O)c1ccc[n+]([C@@H]2O[C@H](COP(=O)([O-])OP(=O)(O)OC[C@H]3O[C@@H](n4cnc5c(N)ncnc54)[C@H](O)[C@@H]3O)[C@@H](O)[C@H]2O)c1`, the growth is 100%.

On to `O=C1CCc2c(sc3[nH]c(=S)n(-c4ccc(OC(F)(F)F)cc4)c(=O)c23)C1`, for which the growth was 28.5%.

On to `CC1(C)CC[C@]2(C(=O)N3CCOCC3)CC[C@]3(C)C(=CC[C@@H]4[C@@]5(C)CC[C@H](OC(=O)c6cccnc6)C(C)(C)[C@@H]5CC[C@]43C)[C@@H]2C1`, for which the growth was 58.7%.

With `COC(=O)[C@]12CC[C@@H](C)[C@H](C)[C@@H]1C1=CC[C@@H]3[C@@]4(C)C(C=O)=C[C@@](C)(COC(=O)c5ccco5)C4=CC[C@@]3(C)[C@]1(C)CC2`, the growth was -7.04% (active).

On to `O=[N+]([O-])c1ccc(-c2cc(-c3ccc(Nc4nc(Nc5ccc(Cl)cc5)nc(Nc5ccc(Cl)cc5)n4)cc3)no2)cc1`, for which the growth is 78.2%.

Take `CCCCCS(=O)(=O)Nc1ccc(C(=O)O)cc1`: the growth was 114%.

Take `COc1ccc(-c2ccc3c(c2)sc2nc(-c4ccc(F)cc4)cn23)cc1`: the growth is 29.3%.

With `NC(=N\N=C/c1ccccc1[N+](=O)[O-])/C(N)=N\N=C/c1ccccc1[N+](=O)[O-]`, the growth is 108%.

Take `O=C(COc1ccc(/C=C2\Oc3ccccc3C2=O)cc1)Nc1nc2c(s1)CCCC2`: the growth was 99.6%.

On to `O=[N+]([O-])c1ccc(OCCO)cc1`, for which the growth is 113%.

As for `Cn1cc2c(c1)-c1nc(Nc3ccccc3)ncc1CC2`, the growth is 50.7%.

For the compound `CC1=C(SCCC(=O)OC(C[Se]C2=C(C)C(=O)c3ccccc3C2=O)C(=O)NCCCCCC(=O)OCc2ccccc2)C(=O)c2ccccc2C1=O` (stereo not drawn), the growth was 32%.

`CC/C=C\C/C=C\C[C@H](O)C/C=C1/C(=O)C=C[C@@H]1C/C=C\CCCC(=O)O`: the growth is -22% (active).

Turning to `COc1cccc(Nc2nccc(Nc3ccc4[nH]ncc4c3)n2)c1`, the growth was -7.35% (active).

On to `COc1cccc(-c2nn(-c3ccccc3)cc2-c2ccnc(NCCNC(=O)c3ccccc3)c2)c1`, for which the growth is 71.2%.

For `COc1ccccc1CNCCCN1C(=O)c2ccc3c4c(ccc(c24)C1=O)C(=O)N(CCCNCCCCN)C3=O`, the growth is -71.8% (active).

In the case of `COc1ccc2cc(-c3cc(OC)c(OC)c(OC)c3)c(=O)oc2c1`, the growth is 86.6%.

Take `NC(=S)Nc1cccc(O)c1`: the growth is 96.7%.

As to `CCCCn1c(=O)c2c(nc3n2CCCN3CCc2ccc(OCC(=O)NCCN(CC)CC)cc2)n(CCCC)c1=O`, the growth is 56.8%.

On to `COc1cc2c(cc1-c1c(C)noc1C)ncc1nc(C3CCC(F)(F)CC3)n(C3CCC(OC(F)F)CC3)c12` (stereo not drawn), for which the growth was 52.1%.

For `CCN1CCN(c2cc(C)nc(NCc3cc(Nc4ccnc5cc(Cl)ccc45)ccc3F)n2)CC1`, the growth is 28%.

Turning to `CCCCc1ccc(Nc2ccc(Nc3ccc(CCCC)cc3S(=O)(=O)O)c3c2C(=O)c2ccccc2C3=O)c(S(=O)(=O)O)c1`, the growth was 117%.

For the compound `N#Cc1c(-c2cccc(Cl)c2)cc(-c2cccc(Cl)c2)[nH]c1=O`, the growth was 82.6%.

With `Cc1cccc(Cc2cnc(NC(=O)/C=C/c3ccco3)s2)c1`, the growth was 6.44% (active).

For `N#CC1=C(c2ccc(Br)cc2)NC(SCC(=O)c2ccc(Br)cc2)NC1=O` (stereo not drawn), the growth is 106%.

Take `C[C@H](NC(=O)[C@@H]1CSSC[C@@H](NC(=O)c2nc3ccccc3cc2O)C(=O)NCC(=O)N1C)c1ccccc1`: the growth is 55.1%.

As for `Cc1c2c(c(C)c3c1oc1cc(O)ccc13)C(=O)N(CCN1CCCCC1)C2=O`, the growth was 93.6%.

Regarding `CCCCCCCCCCCCCCCCCCOc1ccc(CC(=O)OCC[N+]2(C)CCCC2)cc1`, the growth is 104%.

`COc1cccc(-c2nn(-c3ccccc3)cc2-c2ccnc(NCCCNC(=O)c3ccc(F)cc3)c2)c1`: the growth was 40.2%.

In the case of `COC(=O)[C@H](CSC)N(C)C(=O)[C@@H]1CSSC[C@@H](NC(=O)c2nc3ccccc3cc2O)C(=O)NCC(=O)N1C`, the growth is 98.8%.

For `COc1cccc(/C=C/C(=O)c2c(C)nc3ccccc3c2/C=C/c2ccc(C)cc2)c1OC`, the growth is 36.4%.

On to `COc1ccc(S(=O)(=O)NCCNc2nccc(-c3c(-c4cccc(F)c4)nc4sccn34)n2)cc1`, for which the growth was 52.9%.

`COc1cccc(C(=O)NCCNc2cc(-c3cn(-c4ccccc4)nc3-c3cccc(OC)c3)ccn2)c1`: the growth was 63.9%.

Consider `CCCCOc1nc2ccccc2cc1C1CNC(=O)c2ccccc2N1` (stereo not drawn), for which the growth was 56.5%.

As for `O=C(CCc1nnc(CN(c2ccccc2)c2ccccc2)o1)c1nc2ccccc2[nH]1`, the growth is 90.3%.
